# Measured values reported in PubChem BioAssay (NCATS).
# Results filed as inconclusive are left out. A call without a number means that no potency is given here. The source made the active and inactive calls. The call rests on the fitted dose curve; in most records, active means well fitted inhibition curve with a large enough effect; inconclusive means small, poorly fitted or top-dose-only effect; inactive means no such curve, though single readings can be large or run the other way.
# Tested on: Zika virus NS2B-NS3 protease (linked construct)
# Experiment: Primary screen NINDS Rhodamine qHTS for Zika virus inhibitors (AID 1347160); further: nearly all actives have a fitted effect of over 55% in size
# Conditions: purified NS2B-NS3 protease, Rhodamine110 substrate fluorescence; series mostly up to 57.1 µM
# In short: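 Purified linked NS2B-NS3 protease (NS2B hydrophilic domain joined to NS3 protease by flexible linker), 25 nM in 10 mM Tris-HCl pH 8.0, 0.01% Tween 20. Compounds titrated, 15 min preincubation at room temperature; 1.5 microM Rhodamine110 substrate, FITC fluorescence change over 15 min.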
SMILES,Potency,outcome
CCOCCn1nc(CC)c2nc(N3CCC(C(=O)O)CC3)nc(Nc3cc(C)ccn3)c21,inactive,
O=C(OC1C=C(CO)C2C(OC3OC(CO)C(O)C(O)C3O)OC=CC12)c1ccc(O)cc1 (configuration not stated),inactive,
Cc1c(CN2CCN(C(=O)C(C)O)CC2)sc2c(N3CCOCC3)nc(-c3cnc(N)nc3)nc12 (configuration not stated),inactive,
Nc1ccc(-c2cccc3c(=O)cc(N4CCOCC4)oc23)cc1,inactive,
CCNC(=O)Nc1ccc(-c2nc3c(c(N4CCOC[C@@H]4C)n2)CCN(c2ncccn2)C3)cc1,inactive,
CC(C)O[C@@H]1O[C@H](CO)[C@@H](O)[C@H](O)[C@H]1O,inactive,
C[C@H]1CC[C@@H]2N(C1)C[C@@H]1[C@H]([C@@H](O)[C@H](O)[C@]3(O)[C@H]1C[C@@]14OC5(O)[C@@H](C[C@@H](O)[C@@H]31)[C@]4(C)CC[C@@H]5O)[C@]2(C)O,inactive,
CC1CC(O)C2(OC1=O)OC1C(O)C3C4CCC5CC(OC6OC(CO)C(O)C(O)C6OC6OC(C)C(O)C(O)C6O)CCC5(C)C4CCC3(C)C1C2C (configuration not stated),inactive,
C[C@@H]1O[C@@H](O[C@H]2[C@H](OC(=O)[C@]34CCC(C)(C)C[C@H]3C3=CCC5[C@@]6(C)CC[C@H](O[C@@H]7O[C@H](C(=O)O)[C@@H](O)[C@H](O)[C@H]7O[C@@H]7O[C@H](CO)[C@H](O)[C@H](O)[C@H]7O)[C@@](C)(C=O)C6CC[C@@]5(C)[C@]3(C)C[C@H]4O)O[C@H](C)[C@H](O[C@@H]3O[C@H](C)[C@H](O)[C@H](O)[C@H]3O)[C@@H]2O)[C@H](O)[C@H](O)[C@H]1O[C@@H]1OC[C@@H](O)[C@H](O[C@@H]2O[C@H](CO)[C@@H](O)[C@H](O)[C@H]2O)[C@H]1O (some centres not stated),,inactive [at 10.7 µM]
C[C@H](NC(c1cccc(C[P+](=O)O)c1)[C@H](C)O)c1ccc(Cl)c(Cl)c1 (some centres not stated),inactive,
CC1(c2nc3c(C(N)=O)cccc3[nH]2)CCCN1 (configuration not stated),inactive,
COc1cccc(-c2cc(NCc3ccc4c(c3)OCO4)nc(N)n2)c1,inactive,
CO[C@H]1C[C@@H]2CC[C@@H](C)[C@@](O)(O2)C(=O)C(=O)N2CCCC[C@H]2C(=O)O[C@H]([C@H](C)C[C@H]2CC[C@@H](OP(C)(C)=O)[C@H](OC)C2)CC(=O)[C@H](C)/C=C(\C)[C@@H](O)[C@@H](OC)C(=O)[C@H](C)C[C@H](C)/C=C/C=C/C=C/1C,inactive,
CCOc1cc2ncc(C#N)c(Nc3ccc(F)c(Cl)c3)c2cc1NC(=O)/C=C/CN(C)C,inactive,
C[C@H](O)[C@H](O)/C=C/c1cccc(O)c1CO,inactive,
C=C1C(=O)O[C@@H]2/C=C(\C)C(=O)/C=C/[C@](C)(O)C[C@@H](OC(=O)C(C)C)[C@@H]12,inactive,
CCOc1cc(C)c(Cl)cc1S(=O)(=O)n1cnc2ccccc21,inactive,
